Compounds with a hit are over-represented: about 6.5% of the library has one in this group of screens.
DPM-DC inhibit: S. pneumoniae DPM-DC inhibitors, primary screen, biochemical, PK/LDH-coupled NADH fluorescence | purified DPM-DC | 65,000 compounds, 0.49% hits | calls only at 10 µM | diphosphomevalonate decarboxylase (Streptococcus pneumoniae D39) | AID 556, 2006;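 active means the 320 compounds with the highest percent inhibition in the single-dose primary screen, excluding strongly autofluorescent ones, cut at about 32% in these data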;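 further: kinetic rate of NADH fluorescence loss reporting ADP formed by the decarboxylase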
Abs 340nm: compound light absorbance at 340 nm, profiling panel, artefact control, biochemical, MLSMR library, data from PS, PMK, MK assays | 65,000 tested, under 10 active | fold change at 10 µM | compound absorbance at 340 nm, fold over control | AID 708, 2007;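 active means at 10 µM dose, initial 340 nm absorbance at least 2 fold that of control wells; inactive means change under 2 fold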;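 further: initial absorbance extrapolated from kinetic A340 decline of NADH oxidation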
Fluor 339 460: intrinsic fluorescence of library compounds, ex339/em460 – biochemical, MLSMR library, data from DPM-DC assay, artefact control, profiling panel; fluorescence fold increase at 10 µM; compound autofluorescence, ex339/em460 nm, NADH buffer; active compounds read high; 1 = no-compound wells, NADH background; 65,000 compounds, 5.5% hits; AID 709, 2007;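 active means at 10 µM, mean starting fluorescence two-fold or more over control wells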;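 further: signal is the first read of a kinetic run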
NADH coupling: inhibitors of PK/LDH coupling enzymes, profiling panel, artefact control, biochemical, MLSMR library; 65,000 compounds, 0.02% hits; coupled PK/LDH NADH assays, four targets; IC50, µM (titrated, usually from 10 µM), inactives show at the highest dose inhibition;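 active means single-dose screening hits from any of four coupled enzyme assays that gave an IC50 when retested across doses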;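 further: the DPM-DC format reads NADH fluorescence rather than 340 nm absorbance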
PMK inhibit: S. pneumoniae PMK inhibitors, primary screen, biochemical, mevalonate pathway, pilot trial included | 65,000 compounds, 0.49% hits | phosphomevalonate kinase (Streptococcus pneumoniae D39) | inhibition, % at 10 µM | purified PMK, PK/LDH-coupled NADH absorbance 340 nm;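 active means top-ranked compounds by inhibition in the single 10 µM screen, taking a fixed number of the strongest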;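 further: 0% = full reaction with DMSO carrier and 100% = background rate without enzyme reaction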
MK inhibit: S. pneumoniae MK inhibitors, primary screen, biochemical, PK/LDH-coupled NADH absorbance | purified MK, PK/LDH-coupled NADH absorbance 340 nm | mevalonate kinase [Streptococcus pneumoniae D39] | inhibition, % at 10 µM | 65,000 compounds, 0.48% hits | AID 555, 2006;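 active means ranked among the strongest by inhibition in the single 10 µM screen, a fixed top-ranked set picked for dose follow-up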
An asterisk follows results filed as active; i = inactive; nt = no result given; + = active, no number.

SMILES	DPM-DC inhibit	Abs 340nm	Fluor 339 460	NADH coupling	PMK inhibit	MK inhibit
COC(=O)CCC(=O)N1CCc2cc(S(=O)(=O)N3CCN(c4ccccc4Cl)CC3)ccc21	i	1	1.1	4%	10	3
COc1ccc(N2CCN(c3ccc(NC(=O)c4ccc5c(c4)OCO5)cc3C#N)CC2)cc1	i	1	1.9	7%	10	7
COC(=O)c1oc2ccc(Br)cc2c1NC(=O)CN1CCN(C)CC1	i	1	1.1	3%	12	7
O=C(c1cc2c(s1)-c1ccccc1OC2)N1CCCC1	nt	1.2	2.2*	6%	2	9
CCn1nnc(NC(=O)c2cccc(-c3cc4ccccc4oc3=O)c2)n1	nt	1.2	3.9*	38%	9	67*
CCCN(Cc1cc2cc(OC)ccc2[nH]c1=O)C(=O)c1ccncc1	i	1.1	1.9	5%	8	4
CC(C)CCn1c(CN2CCN(c3cccc(Cl)c3)CC2)nc2c1c(=O)n(C)c(=O)n2C	i	1	1.1	2%	0	7
COc1ccc(N(CC(=O)NCc2ccco2)S(=O)(=O)c2ccc(OC)c(OC)c2)cc1	i	1.1	1.1	0%	0	0
Cc1cccc2cc(C#N)c(NCCNS(=O)(=O)c3ccc4c(c3)OCCO4)nc12	i	1	2.1*	8%	10	4
Nc1ccc2oc(-c3cccc(Br)c3)nc2c1	nt	1.1	2*	5%	1	9
COc1cc2cc(CN(C(=O)Nc3ccccc3)C3CCCC3)c(=O)[nH]c2cc1OC	nt	1.1	3.2*	6%	11	0
CCOc1ccc(C(=O)O)cc1OC	+	1	0.62	17%	10	1
COc1ccc(N(Cc2cc3ccccc3[nH]c2=O)C(=O)C2CCCO2)cc1 (stereo not drawn)	i	1	1.3	4%	0	12
COc1ccc2nc(-c3ccccc3)[nH]c2c1	nt	1.1	2.3*	4%	1	6
COC(=O)c1ccc(-c2ccc(CNCC(O)c3ccccc3)o2)cc1 (stereo not drawn)	nt	1	2.9*	6%	9	6
CCCc1nc(N2CCOCC2)c(C#N)c2c1CCCC2	i	0.99	1.8	5%	8	7
COc1ccccc1-c1nnc2sc(-c3ccc(N(C)C)cc3)nn12	+	1	2.3*	10%	3	3
Cc1ccc(S(=O)(=O)N2CCOCC2)cc1C(=O)NCc1cn2ccsc2n1	i	1	1.1	2%	4	1
CCN(CC)C(=O)CC(c1ccc(F)cc1)c1ccco1 (stereo not drawn)	i	1	1.1	0%	0	0
COc1ccc(CNCCNC(=O)c2ccco2)c(OC)c1OC	i	1	1.1	3%	7	1
CCCOc1ccc(-c2nc(C#N)c(N3CCN(CC)CC3)o2)cc1	nt	1.1	3.4*	10%	12	7
CCc1cc2c(=O)c(-c3nc4ccccc4n3C)c(C(C)C)oc2c(CN2CCN(C)CC2)c1O	nt	1.1	2.2*	13%	19	6
Cc1ccc(C)c(NC(=O)CNS(=O)(=O)c2ccccc2)c1	i	1	1.1	6%	4	10
CCOC(=O)N1CCC(NC(=O)c2ccc3c(c2)sc2nc(-c4cccc(OC)c4)cn23)CC1	i	0.98	1.8	6%	13	10
CC(=O)c1sc2nc(-c3cccs3)cc(C(F)(F)F)c2c1N	i	1.1	1.7	9%	12	11
SMILES	DPM-DC inhibit	Abs 340nm	Fluor 339 460	NADH coupling	PMK inhibit	MK inhibit
Nc1cccc(-c2nc3ccccc3[nH]2)c1	nt	0.99	2.2*	2%	0	3
COc1ccc(NCc2nnc(SCC(=O)c3ccc(OC)cc3)n2C)cc1	i	1.1	1	4%	1	7
COC(=O)c1ccc(Cn2nnc3c(sc4nc(N5CCOCC5)c5c(c43)CCCC5)c2=O)o1	i	1	1.1	4%	6	7
CC(=O)OCC(=O)c1ccc2ccn(C(C)=O)c2c1	nt	1	3.4*	2%	16	0
COc1cc(NS(=O)(=O)c2ccc(NC(=O)C34CC5CC(CC(C5)C3)C4)cc2)ncn1	i	0.99	1.1	3%	9	1
COc1ccc(C2C=C(c3ccc(Cl)cc3)Nc3nc(NC(C)=O)nn32)cc1 (stereo not drawn)	nt	1.1	2.3*	1%	2	0
COc1cccc(C2CC(c3cccc(C)c3)n3ncnc3N2)c1 (stereo not drawn)	i	1	1	5%	8	5
O=S(=O)(c1ccc(NCCc2c[nH]c3ccccc23)nc1)N1CCOCC1	i	1	1.1	3%	3	6
OCCN1CCN(c2ncnc3c2sc2nc(N4CCOCC4)c4c(c23)CCC4)CC1	nt	1.2	2.1*	4%	0	7
COc1ccccc1N=c1oc2cc(O)ccc2cc1C(=O)NCC1CCCO1 (stereo not drawn)	i	1.1	2.9*	11%	16	0
COc1ccc(-c2nc(C#N)c(NC(C)c3ccccc3)o2)cc1OC (stereo not drawn)	nt	1	3.9*	6%	6	5
CC(C)(C)C1CCc2[nH]c3ccccc3c(=O)c2C1 (stereo not drawn)	i	1.1	1.2	0%	0	0
Cc1ccc(S(=O)(=O)c2cc3c(=O)n4cc(C)ccc4nc3n(CC3CCCO3)c2=N)cc1 (stereo not drawn)	i	1.1	2.1*	8%	1	9
CC(=NCc1ccco1)c1c(C)[nH]n(-c2nc3ccccc3s2)c1=O	+	1.1	1.2	16%	12	0
CCc1cc(-c2n[nH]c(C)c2-c2nc3ccccc3n2C)c(O)c(CN2CCN(C)CC2)c1O	i	1	1.1	5%	10	5
CCOC(=O)c1ccc(Nc2cc(C)nc(N3CCOCC3)n2)cc1	i	1.1	3*	9%	5	7
O=C(NC1CCCC1)C(c1ccc(Cl)cc1)N1CCOCC1 (stereo not drawn)	i	1	1.1	1%	2	1
CC(OC(=O)c1cc2sccc2n1C)C(=O)NCC1CCCO1 (stereo not drawn)	i	1	1	9%	22	0
O=C(O)c1cc2c(s1)-c1ccccc1OC2	nt	1.2	2.2*	6%	3	9
COc1ccc(-c2ccc(-c3noc(C4CCCCC4)n3)c(OC)n2)cc1	nt	1.1	3.7*	8%	10	6
NC(=O)c1c(NC(=O)c2cc3ccccc3o2)sc2c1CCC2	nt	1.1	2.1*	5%	9	0

Bioassay records as filed in PubChem.
